About 19,000 (20%) of roughly 96,000 compounds were called active.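 Rule for the calls: active = blocking of liver enzyme CYP2C9 beyond about 50% at 5 µM (limit read from the data); inactive = the rest.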 The list is a sample of the results.
Target: Cytochrome P450 2C9 (Homo sapiens) (UniProt P11712)
Assay: blockers of cytochrome P450 2C9 activity – biochemical, luminescence, ADME assay, primary screen (AID 777)
Conditions: CYP2C9 Supersomes, luciferin-H conversion, at 5 µM, hits give high values

Cytochrome P450 2C9 (Homo sapiens), sequence (P11712 whole entry, looked up): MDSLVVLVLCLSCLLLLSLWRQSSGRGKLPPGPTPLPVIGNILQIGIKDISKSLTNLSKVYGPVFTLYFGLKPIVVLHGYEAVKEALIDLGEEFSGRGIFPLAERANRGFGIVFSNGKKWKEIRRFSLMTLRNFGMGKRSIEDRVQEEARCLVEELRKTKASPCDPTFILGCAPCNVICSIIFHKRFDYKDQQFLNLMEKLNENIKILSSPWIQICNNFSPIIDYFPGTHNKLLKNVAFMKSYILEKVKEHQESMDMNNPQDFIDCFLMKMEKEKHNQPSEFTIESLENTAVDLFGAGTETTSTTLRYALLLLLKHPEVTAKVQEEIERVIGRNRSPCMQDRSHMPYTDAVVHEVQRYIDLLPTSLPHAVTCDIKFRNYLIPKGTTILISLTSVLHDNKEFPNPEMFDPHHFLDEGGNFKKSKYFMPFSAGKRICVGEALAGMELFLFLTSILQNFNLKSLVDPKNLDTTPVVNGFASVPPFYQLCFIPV

inhibition, inactive:
c1cc(-n2cnnn2)ccc1NC1=NCCC1 -26.8%
CC(=O)Nc1ccc(S(=O)(=O)Nc2nc3n(n2)C(c2ccccc2)CC(=O)N3)cc1 (stereo unspecified) -3.6%
COc1cc(C(=S)N2CCOCC2)cc(OC)c1OC(=O)c1cc([N+](=O)[O-])cc([N+](=O)[O-])c1 -5%
O=C(c1ccc(S(=O)(=O)N2CCOCC2)cc1)N1CCN(c2ccccc2)CC1 -4.5%
Cc1ccc(OCCCC(=O)Nc2ccc(N3CCOCC3)cc2)cc1 15.2%
O=C(COc1ccc(/C=N/NS(=O)(=O)c2ccccc2)cc1)NCCc1ccccc1 5.3%
N#Cc1ccc(CSc2nnc(-c3ccccn3)n2-c2ccc(Cl)cc2)cc1 7.5%
CCOC(=O)Cc1c(C)nc2c(C#N)c(C)nn2c1C -3.2%
CCCCN1C(=O)/C(=C2/C=CC=CN2C)SC1=S -5%
CN1/C(=c2/s/c(=C3/C(=O)N(c4ccccc4)NC3=Nc3ccccc3)n(C)c2=O)C(C)(C)c2ccccc21 19%
CCC(=O)c1ccc(OCC(O)CN2C(=O)NC(C)(C)C2=O)cc1 (stereo unspecified) 0.4%
CCOC(=O)N1CCN(CC(=O)c2c(C)[nH]c3ccccc23)CC1 -60.1%
Cc1ccc(S(=O)(=O)c2c(COC(=O)c3cccc(Cl)c3)c(-c3ccccc3)nn2C)cc1 49.8%
CCN1CCN(C(=O)CN(C)S(=O)(=O)c2ccc(OC)cc2)CC1 -20.1%
O=C(Nc1nccs1)C1CCN(S(=O)(=O)c2ccc(Cl)c(C(F)(F)F)c2)CC1 -45.5%
COC(=O)c1ccc(Sc2ccc(F)cc2)c(N)c1 43.1%
CCN(CC)CCCNC(=O)c1cc(-c2cccc(Cl)c2)on1 10.4%
COC(=O)C1=C(C)N=C2SC(C)C(=O)N2C1/C=C/c1ccccc1 (stereo unspecified) 48.6%
CC1COC2C(O1)N(S(C)(=O)=O)CCN2S(C)(=O)=O (stereo unspecified) -18.1%
CC1=NN(Cc2ccccc2)C(=O)/C1=C/c1ccc(N(C)C)cc1 14.4%
COC(=O)Cc1cc(=O)oc2c(C)c(O)ccc12 -19.4%
CCC1(C)Cc2c(sc3[nH]c(=S)n(Cc4ccccc4)c(=O)c23)CO1 (stereo unspecified) 34.5%
COc1ccccc1CNC(=O)CCCNS(=O)(=O)c1cccc2nsnc12 -32.2%
CN(Cc1nc2ccccc2c(=O)[nH]1)Cc1cc(=O)oc2ccc3ccccc3c12 34.3%
CC(=O)Nc1cccc(-c2cnc3ccccc3n2)c1 49.7%
CCOC(=O)CC1C(=O)NCCN1C(=O)COc1ccc(Br)cc1C (stereo unspecified) -12%
Clc1ccccc1SCc1nc2ccccc2[nH]1 36.9%
CCCS(=O)(=O)Nc1c(C(=O)O)[nH]c2ccccc12 33.7%
COc1ccc(-c2c3c(=O)n(C)c(=O)n(C)c3cn2-c2cccc(OC)c2)cc1 4.2%
O=C(CC1Nc2ccccc2NC1=O)Nc1ccccc1 (stereo unspecified) 6.5%
O=C(CSc1nc(C2CC2)nc2ccccc12)Nc1ccc2c(c1)OCCO2 40.1%
CC(OC(=O)CN1C(=O)C2CCCCC2C1=O)C(=O)Nc1ncc(Cl)cc1Cl (stereo unspecified) -1.7%
Cc1cc(C)cc(OCc2nnc(SCC(=O)Nc3ccccc3)o2)c1 -3%
CCCCCCn1c(SCC(=O)c2ccccc2)nc2c1c(=O)[nH]c(=O)n2C 18.7%
O=C(C1CC1)N1CCN=C1SCc1ccc(Cl)cc1 21.3%
O=C(O)CCCCc1nc2ccccc2s1 2.4%
O=C(c1cccc(S(=O)(=O)N2CCOCC2)c1)N1CCOCC1 -6.1%
N#Cc1cccc(CSc2nnc(CCCO)n2-c2ccccc2)c1 11.5%
Cc1ccc(C)c(NC(=O)CSc2nnc(Cc3cccn3C)n2-c2ccc(F)cc2)c1 19.9%
Cc1cc(Cl)c(S(=O)(=O)NCc2cccnc2)cc1OCC(N)=O -9.2%
O=c1[nH]c(-c2ccccc2)c(-c2ccccc2)[nH]1 17.9%
Cc1c2cn[nH]c(=O)c2c(C)n1Cc1ccc(F)cc1 6.2%
CCCn1c(=O)c(-c2ccccc2)c(O)c2ccccc21 1.5%
Cc1cc(NC(=O)COn2nnc3ccccc32)no1 24.9%
Cc1ccc(CNC(=O)CN2CCN(Cc3ccc(Cl)cc3)C2=O)cc1 17.5%
Cc1nn(C(=O)c2ccoc2C)c(N)c1-c1ccccc1 26.4%
Cc1nc(N2CCOCC2)nc2c1CCCC2 -1.5%
O=c1c2cc3c(=O)n(CC4CCCO4)c(=O)c3cc2c(=O)n1CC1CCCO1 (stereo unspecified) 3.8%
Cc1nn(-c2ccccc2)c(CC(C)(C)C(=O)O)c1C(=O)O -10.3%
Cc1ccc(C(=O)CSc2nnc(Cn3nnc4ccccc43)n2C)cc1 20.6%

inhibition, active:
COc1ccc(S(=O)(=O)Nc2ccc3oc(C)c(C(C)=O)c3c2)cc1 67.2%
CC1=NN(c2cccc(Cl)c2)C(=O)C12CC(C)=C(C)CS2 (stereo unspecified) 74.8%
CCOc1ccc(CN(Cc2ccco2)S(=O)(=O)c2ccc(-n3cnnn3)c(OC)c2)cc1 65.1%
CCCCCOC(=O)C1=C(C)Nc2nnnn2C1c1ccc(OC)c(OC)c1OC (stereo unspecified) 56.5%
CCOC(=O)C1Cn2c(nc3c(c2=O)C(C)(CC)Cc2ccccc2-3)S1 (stereo unspecified) 94.8%
Cc1ccc(-n2c(Cc3cccs3)nnc2SCC(=O)OC(C)C)cc1 67.5%
Cc1cc(C)cc(N(CC(=O)NCC2CCCO2)S(=O)(=O)c2c(C)noc2C)c1 (stereo unspecified) 64.1%
Cc1nc(SCC(=O)N2CCc3ccccc3C2)c2c(C)c(C)sc2n1 55.9%
CCOC(=O)C1=C(CNC2CCCCC2)NC(=O)NC1c1cc(C)ccc1C (stereo unspecified) 84.7%
O=C(CC(O)(C(F)(F)F)C(F)(F)F)Nc1ccc(Cl)c(Cl)c1 65%
O=c1c2ccccc2nnn1CSc1nc2sc3c(c2c(=O)n1CC1CCCO1)CCC3 (stereo unspecified) 84.8%

From PubChem BioAssay AID777 (Sanford-Burnham Center for Chemical Genomics, 2007)
